p-CIP stab down: p/CIP protein destabilization | 290,000 compounds, 0.01% hits | decrease of EGFP signal, % at 10 µM | Q05BA5 | F442A p/CIP-EGFP cells, EGFP fluorescence, 16 h;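 active = EGFP signal decrease of at least 30% at 10 µM or well 3 SD below plate mean, unless failing retest; inactive = the rest, including hits failing retest or dose response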
Target sequence (Q05BA5 1-1403): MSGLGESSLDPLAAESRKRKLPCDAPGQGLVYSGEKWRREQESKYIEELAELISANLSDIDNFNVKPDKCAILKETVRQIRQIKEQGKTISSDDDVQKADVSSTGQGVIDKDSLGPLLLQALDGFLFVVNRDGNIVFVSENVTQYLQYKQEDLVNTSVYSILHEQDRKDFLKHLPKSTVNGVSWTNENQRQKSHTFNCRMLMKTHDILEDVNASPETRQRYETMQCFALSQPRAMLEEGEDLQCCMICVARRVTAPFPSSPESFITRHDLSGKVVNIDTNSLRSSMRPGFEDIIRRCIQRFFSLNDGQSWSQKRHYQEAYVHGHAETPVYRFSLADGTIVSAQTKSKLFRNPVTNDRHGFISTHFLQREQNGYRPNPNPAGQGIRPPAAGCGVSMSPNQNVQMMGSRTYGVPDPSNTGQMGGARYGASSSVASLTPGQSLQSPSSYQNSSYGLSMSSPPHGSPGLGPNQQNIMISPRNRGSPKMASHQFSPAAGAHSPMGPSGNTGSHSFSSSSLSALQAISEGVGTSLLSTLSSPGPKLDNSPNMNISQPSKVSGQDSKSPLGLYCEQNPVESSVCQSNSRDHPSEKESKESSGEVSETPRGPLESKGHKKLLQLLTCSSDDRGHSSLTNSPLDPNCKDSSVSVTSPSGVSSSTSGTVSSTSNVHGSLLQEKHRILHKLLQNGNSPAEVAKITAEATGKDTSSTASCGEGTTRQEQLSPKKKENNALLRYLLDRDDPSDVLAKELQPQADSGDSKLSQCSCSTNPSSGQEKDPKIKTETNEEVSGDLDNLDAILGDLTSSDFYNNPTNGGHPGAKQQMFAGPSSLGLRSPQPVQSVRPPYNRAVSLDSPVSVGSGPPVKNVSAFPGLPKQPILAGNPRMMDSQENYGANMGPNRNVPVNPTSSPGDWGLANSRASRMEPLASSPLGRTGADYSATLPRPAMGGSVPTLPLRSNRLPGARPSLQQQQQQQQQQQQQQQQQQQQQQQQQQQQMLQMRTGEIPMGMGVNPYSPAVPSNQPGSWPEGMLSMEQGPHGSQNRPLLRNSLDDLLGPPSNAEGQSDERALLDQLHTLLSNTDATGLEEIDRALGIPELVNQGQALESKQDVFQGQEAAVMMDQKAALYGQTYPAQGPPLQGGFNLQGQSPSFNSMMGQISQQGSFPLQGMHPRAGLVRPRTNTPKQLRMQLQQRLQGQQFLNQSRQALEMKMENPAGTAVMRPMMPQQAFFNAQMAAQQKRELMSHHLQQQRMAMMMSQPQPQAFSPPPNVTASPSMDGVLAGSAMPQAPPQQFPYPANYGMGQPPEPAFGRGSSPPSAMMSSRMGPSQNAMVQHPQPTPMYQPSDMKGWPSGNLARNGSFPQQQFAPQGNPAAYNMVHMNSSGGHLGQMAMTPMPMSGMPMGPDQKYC
GRIN3A LBD mod: NR3A (human) ligand-binding domain modulation; NR3A LBD differential scanning fluorimetry, Tm shift; 0% = protein alone, 100% = glycine-bound protein; Tm shift relative to glycine control, % at 25 µM; 340,000 compounds, 2.5% hits; AID 1259313;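 active = melting temperature shift of at least 10% of the positive control shift, at one fixed dose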
MPTP inh: permeability transition pore inhibition; 360,000 compounds, 1.4% hits; inhibition, % at 10 µM; isolated mouse mitochondria, Ca2+ swelling absorbance, 30 min;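 active = inhibition of 50% or more, scaled per plate between neutral and stimulator controls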;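 note: 0% = DMSO wells given calcium and 100% = 1 mM EGTA wells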
FAS TE block: inhibitors of human fatty acid synthase thioesterase domain. P49327. recombinant FAS-TE, OMFH fluorogenic substrate, fluorescence endpoint. inhibition, % at 15 µM. 360,000 compounds, 0.67% hits. AID 602261;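 active = compounds whose normalised, plate-corrected inhibition of enzyme fluorescence in the single-dose primary screen is 50% or more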;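 note: 0% = DMSO with enzyme and 100% = substrate without enzyme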
beta cell repl: inducers of beta-cell replication in MIN6 cells | 330,000 compounds, 0.29% hits | AID 2380 | MIN6 cells proliferation, ATPlite luminescence, 48 h; cells starved in 0.2% serum; 100% = growth in 10% serum | proliferation, % at 10 µM;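 active = compounds whose signal lies at least 3.5 SD above the mean of all wells on their plate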;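 note: 0% = DMSO-treated cells in low-serum medium and 100% = 10% serum control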
Rh123 counter: Rhodamine 123 counter-screen of mitochondrial pore hits; shares compounds with MPTP inh; isolated mitochondria, membrane potential, Rhodamine 123 fluorescence; inhibition, % at 10 µM; 5,000 compounds, 78% hits; AID 624504; in the data active = inhibition above about 22%;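 note: 0% = DMSO vehicle and 100% = positive control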
MPTP swell DR: MPTP inhibition, dose response swelling confirmation | IC50, µM | 780 compounds, 58% hits | isolated mitochondria swelling, absorbance | AID 651561 | shares compounds with MPTP inh; in the data active = IC50 below about 20 µM
MPTP cs DR: MPTP inhibitor counter-screen activity, dose response | 780 compounds, 49% hits | AID 651564 | shares compounds with MPTP inh | isolated mitochondria counterscreen, fluorescence read-out | IC50, µM; in the data active = IC50 below about 80 µM
Active calls of the source: *; i = inactive; nt = no result given. Shown are actives, neighbours in structure and some others; about 4.1% of the full set was active somewhere.

SMILES	p-CIP stab down	GRIN3A LBD mod	MPTP inh	FAS TE block	beta cell repl	Rh123 counter	others
CC(C)Nc1nc2nonc2nc1Nc1ccccc1	0	1	91*	0	-3	81*
CN(C)Cc1c(C(=O)N/N=C/c2ccc(-c3ccccc3)cc2)nnn1-c1nonc1N	-5	3	0	-2	-3	nt
CC(C)(C)c1cc(C(=O)NNC(=O)Nc2cccc(Cl)c2)n(Cc2ccccc2)n1	-14	5	71*	15	-5	79*
CCC(C)NS(=O)(=O)c1ccc(S(=O)(=O)N2CC=C(c3ccc(F)cc3)CC2)cc1 (stereo not given)	-5	-4	66*	31	-6	56*
CC(C)Cc1csc(NC(=O)c2ccc(F)cc2)c1C(=O)O	-1	-2	53*	-1	-3	71*
Cc1ccccc1-n1ncc2c(SCC(=O)NC3CCCC3)ncnc21	-49	-1	80*	1	0	28*
COc1ccc2cc1Oc1ccc(cc1)C[C@H]1c3c(cc(OC)c4c3Oc3c(ccc5c3[C@H](C2)N(C)CC5)O4)CCN1C	nt	-14	90*	66*	-6	-18
Cc1cc(C(C#N)c2ccc(Cl)cc2)c(Cl)cc1NC(=O)c1cc(I)cc(I)c1O (stereo not given)	nt	4	100*	57*	-8	20
CN1C(=O)c2cccc(NCCCCCCN3C(=O)c4ccccc4C3=O)c2C1=O	-13	0	108*	8	-4	94*
Cc1ccc2c(c1)nnn2C1CCN(S(=O)(=O)c2ccc(C(=O)N3CC(C)CC(C)C3)cc2)CC1 (stereo not given)	-17	-1	56*	31	-5	40*
CCCCNC(=O)c1nc(C2CCN(S(=O)(=O)c3ccc(Cl)cc3)CC2)oc1-c1ccccc1	nt	nt	0	nt	nt	nt
CC(C)(C)c1ccc(C(=O)NC(=S)NNC(=O)c2cccs2)cc1	-5	-6	92*	-2	nt	29*
CCNC(=S)Nc1cccc(S(=O)(=O)Nc2ccccc2OC)c1	-15	-2	6	-3	-2	nt
O=C(NCc1ccc(F)cc1)Nc1cccc([N+](=O)[O-])c1	-4	-19	62*	46	0	94*
Cc1c(C(=O)NCc2ccc3c(c2)OCO3)sc2nc(-c3ccccc3)cn12	-19	-9	-1	20	-3	nt
O=C(Nc1cccc(Cl)c1)Nc1ccc2c(c1)OCO2	-1	33*	100*	9	-3	85*
Cc1cc(Cl)ccc1Oc1ccccc1C(=O)CC#N	3	-2	66*	5	-5	75*
CC(OC(=O)c1ccc(NS(=O)(=O)c2ccc3[nH]c(=O)[nH]c3c2)cc1)C(N)=O (stereo not given)	-4	2	-3	-4	-1	nt
COc1cccc(C(C)(O)c2nc(-c3ccc(N(C)C)cc3)cs2)c1 (stereo not given)	nt	nt	99*	11	nt	91*
COc1ccc(CNC(=O)c2cn(Cc3ccc(OC(C)=O)cc3)c(=O)s2)cc1	nt	nt	1	3	nt	nt
Cc1cc(NC(=O)c2ccc(C(C)(C)C)cc2)no1	nt	-1	0	2	nt	nt
CC(NC(=O)CNC(=O)c1cccs1)c1cccc(C(F)(F)F)c1 (stereo not given)	nt	2	0	0	-2	nt
CN1CCN(C(=O)c2cc3c(=O)n4ccccc4nc3s2)CC1	12	1	1	-5	2	nt
Cc1cccc(NCC(=O)N/N=C\c2ccccn2)c1	-13	0	-1	-4	-4	nt
O=C(Nc1ccc(F)c(Cl)c1)c1cc(C2CCCN(C(=O)CCc3ccccc3)C2)on1 (stereo not given)	nt	nt	3	15	nt	nt
SMILES	p-CIP stab down	GRIN3A LBD mod	MPTP inh	FAS TE block	beta cell repl	Rh123 counter	others
Cc1ccc(NC(=O)CC(=O)c2ccc([N+](=O)[O-])cc2)cc1S(=O)(=O)Nc1cccc(Cl)c1	-8	25*	80*	40	-6	55*
CCc1nn(C(CC)C(=O)NCc2cccc(OC)c2)c(=O)c2cc3occc3n12 (stereo not given)	-3	0	0	-4	8	nt
Cc1nc(N2CCCCC2)c2c(C)c(C(=O)Nc3cccc(C(F)(F)F)c3)sc2n1	-4	5	84*	42	-6	49*
O=C(NC1CCCC1)C(c1ccc(F)cc1)N(C(=O)Cc1cccs1)c1ccc2c(c1)OCCO2 (stereo not given)	-1	-17	0	4	-4	nt
COc1cc2sc(NC(=O)c3ccco3)nc2cc1Cl	-22	5	1	-6	-4	nt
CCCCNc1nc(NCc2ccccc2)nc2ccccc12	nt	nt	78*	-28	nt	118*
O=c1cc(C(F)(F)F)nc(SCc2cccc3ccccc23)[nH]1	-9	5	78*	7	-8	85*
O=C1NC(=O)C(=Cc2ccc(Cl)c(Cl)c2)S1	nt	2	73*	14	nt	92*
COc1cc(/C=C2\CCC(C)C3=C(c4cc(OC)c(OC)c(OC)c4)C(C#N)=C(N)OC32)cc(OC)c1OC (stereo not given)	nt	1	-2	-69	nt	nt
Brc1ccc2nc(C3CCCCC3)c(Cc3ccsc3)n2c1	nt	nt	1	-7	nt	nt
CCN1CCN(c2ccc(NC(=O)CCc3c(C)nc4c(-c5ccccc5)c(C)nn4c3C)cc2)CC1	1	-1	54*	5	-6	-25	MPTP swell DR=15*;MPTP cs DR=>80
COc1cccc(C(C(=O)NCc2ccccc2)N2CCN(c3ccccc3F)CC2)c1OC (stereo not given)	nt	nt	-3	nt	nt	nt
O=[N+]([O-])c1cc(Br)c(O)c(/C=N/Nc2nnnn2-c2cccc3ccccc23)c1	-3	4	56*	5	-6	34*
Cn1cc(P(=S)(N2CCOCC2)N2CCOCC2)cc1P(=S)(N1CCOCC1)N1CCOCC1	6	-1	0	-9	-1	nt
Cc1ccc(/C=C\c2nccc3c2[nH]c2ccccc23)cc1	-1	14*	75*	38	-6	61*
Cc1c(C(=O)NCc2ccc3c(c2)OCCO3)sc(=O)n1Cc1ccc(S(=O)(=O)N(C)C)cc1	nt	nt	1	5	nt	nt
O=C(C[C@@H]1C/C=C\C[C@@H](Cc2ccc(F)cc2)C(=O)OC[C@@H]2CCCN2C1=O)N[C@H](CO)Cc1ccccc1	nt	5	0	-5	-3	nt
C/C(=N\OC(=O)c1cccc(C(F)(F)F)c1)c1sc(-c2ccccc2)nc1C	-7	2	0	17	-2	nt
COc1cccc(NC(=O)Nc2ccc(C)c(Cl)c2)c1	13	34*	80*	7	-3	90*
Cc1ccc(CSc2nccc(-c3c(C)nc4ccccn34)n2)cc1	-24	-1	61*	10	1	13	MPTP swell DR=i;MPTP cs DR=>80
COc1ccccc1Cc1c(-c2cccc(Cl)c2)nc2ccc(Br)cn12	nt	nt	1	9	nt	nt
COCCCn1cc(CN2CC(N3CCN(CCO)CC3)CS2(=O)=O)nn1 (stereo not given)	nt	nt	-2	-9	nt	nt
Cc1ccc(C(=O)NC2CCCc3c2cnn3-c2ccc(F)cc2F)cn1 (stereo not given)	2	nt	52*	-5	-7	91*
CCOC(=O)c1cc(NC(=O)Nc2ccc(Br)cc2)c(C)nc1C	-8	6	74*	21	-2	70*

From PubChem BioAssay
